Screening results (PubChem)
CRFBP-R2 agonist: CRF-BP/CRF-R2 complex agonism; HEK293 CRF-R2/CRF-BP, calcium dye fluorescence (FLIPR); percent of saturating CRF peptide response; activation, % at 13.2 µM; 0.46% of 350,000 active;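 active = activation of at least 50%, plus an integration ratio under a set limit after plate pattern correction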
Cardio protect: modulators protecting cardiomyocytes from myocardial damage; H9c2 cardiomyocytes, H2O2 injury protection, ATPLite, 2 h; protection from H2O2 cell death, % at 20 µM; 0.63% of 360,000 active; AID 588492;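 active = compounds giving at least 50% protection of heart cells from peroxide-induced death in the single-dose screen, raw or plate-pattern-corrected value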
CRFBP-R2 block: antagonists of CRF-binding protein/CRF-R2 receptor complex | inhibition, % at 11.8 µM | AID 588475 | 0.59% of 350,000 active | HEK293 CRF-R2/CRF-BP, CRF-induced calcium fluorescence;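 active = inhibition of the ligand-induced calcium signal above about 50% at the single tested concentration, limit read from the data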
SKN-1 block: inhibitors of C. elegans SKN-1; C. elegans VP596 Pgst-4::GFP/RFP ratio, acrylamide-induced, 24 h; inhibition, % at 21.8 µM; 0.49% of 360,000 active; AID 624304;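 active = interference check ratio from 0.5 to 1.5 plus GFP to RFP signal ratio inhibition reaching or exceeding a fixed threshold, cut at about 30% in these data, passing the limit was not always enough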
TAG inh: reduces triacylglycerol accumulation in H9c2 cells. Nile Red lipid (TAG) fluorescence; cells loaded with 200 µM oleic acid. inhibition, % at 12.5 µM. 0.66% of 230,000 active;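 active = pattern-corrected inhibition of lipid staining of at least 50% with the nuclear-stain viability signal not falling by more than 50%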
hiPSC survival: enhancers of human iPSC single-cell survival; hiPSC single-cell survival, ATPlite luminescence; 100% = ROCK inhibitor wells, 0% = DMSO; survival enhancement, % at 20 µM; 0.044% of 360,000 active; AID 602274; in the data active = survival enhancement above about 18%;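 note: cells exposed to compounds for 16 hours before the ATP read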
Numbers stand for hits; - = inactive; . = no result given. A selection: hits, their analogues and other compounds. The true share with any hit is near 2.5%.

SMILES	CRFBP-R2 agonist	Cardio protect	CRFBP-R2 block	SKN-1 block	TAG inh	hiPSC survival
Cc1cccc(NC(=O)c2cc(S(=O)(=O)N3CCCCC3)c[nH]2)c1	.	-	.	-	-	-
COc1ccc(C2C(C(=O)c3cccs3)=C(O)C(=O)N2c2cccc(C)n2)cc1 (stereo not drawn)	-	-	-	-	-	-
COc1cc(-c2nc(-c3ccc(NC(=O)c4ccc5c(c4)OCO5)cc3)no2)cc(OC)c1OC	-	-	-	-	93	-
COc1cc(OC)cc(-c2oc3cccnc3c2C#CCCO)c1	-	56	-	-	-	-
COc1ccc(C)cc1NC(=O)c1ccccc1NS(=O)(=O)c1ccc(Cl)s1	-	-	65.2	-	-	-
CC(/C=N/Nc1ncc(C)c(=O)[nH]1)=C\c1ccccc1	-	-	-	41	-	-
O=S(=O)(/C=C/c1cccc(Br)c1)N1CCOCC1	-	-	-	-	.	-
CC1CCCN(C(=O)c2ccncc2)C1 (stereo not drawn)	-	-	-	35.2	-	-
CCCC(NCC(O)COc1ccc(-c2ccccc2)cc1)c1ccccc1 (stereo not drawn)	-	-	-	58	-	-
CN(C)c1ccc(/C=C/c2ccc3c4ccccc4ccc3[n+]2-c2ccccc2)cc1	-	-	-	-	66.9	-
CCC(C)(C)NC(=O)CN(Cc1ccccc1Cl)C(=O)CCC(=O)Nc1cc(C)ccn1	-	-	-	-	-	-
COc1ccc(-c2csc3nc(C(C)C)oc(=O)c23)cc1OC	-	-	-	-	-	-
Cc1cc(C)c(Nc2cc(S(=O)(=O)O)c(N)c3c2C(=O)c2ccccc2C3=O)c(C)c1	-	-	52.7	-	.	-
CC(=O)N1CCN(S(=O)(=O)c2cccc(C(=O)NCc3ccc(F)cc3)c2)CC1	-	-	89	-	-	-
COc1ccc2[nH]c(=O)c(CN(c3ccccc3)S(=O)(=O)c3ccccc3)cc2c1	-	-	-	-	-	-
Cc1cc(C)c(OCCOCCN2CCCC2)c(C)c1	-	-	-	-	-	-
COc1cccc(C(=O)COc2cccc(NC(=O)c3cccc([N+](=O)[O-])c3)c2)c1	-	-	-	-	-	-
Cc1cc2[nH]c3c(c[n+](C)c4ccccc34)c2cc1C	-	-	-	-	127	-
CC[C@@H](C(=O)[C@@H](C)[C@@H](O)[C@H](C)CCc1ccc(C)c(O)c1C(=O)O)[C@H]1O[C@](CC)([C@H]2CC[C@](O)(CC)[C@H](C)O2)C[C@@H]1C	118	-	-	-	-	-
OC(c1ccc(F)c(F)c1)c1nc(-c2ccc(Cl)cc2)cs1 (stereo not drawn)	.	-	.	-	-	-
COC(=O)c1ccc(Cn2nnc3c(=O)[nH]c(C4CCCN(S(=O)(=O)c5ccccc5)C4)nc32)cc1 (stereo not drawn)	-	61	-	-	.	-
O=C(CN1C(=O)CSc2ccc(S(=O)(=O)N3CCOCC3)cc21)NCc1ccc(F)cc1	-	-	-	-	.	-
COc1ccccc1-c1cc(C(F)(F)F)nc(S(=O)(=O)CCCC(=O)N2CCCCC2C)n1 (stereo not drawn)	-	-	-	-	67	-
CC(=O)N1CCN(c2cc(-c3ccccc3)nc3cc(-c4cccc(Cl)c4)nn23)CC1	-	-	-	-	-	-
O=C(NCc1ccc(F)cc1)c1cccc(S(=O)(=O)N2CCOCC2)c1	-	-	-	-	-	-
SMILES	CRFBP-R2 agonist	Cardio protect	CRFBP-R2 block	SKN-1 block	TAG inh	hiPSC survival
Cc1ccnc(N/C=C(\C#N)c2nc(-c3cccc(Br)c3)cs2)c1	237	-	-	-	.	-
CCOC(=O)c1c(NC(=O)COC(=O)CCNS(=O)(=O)c2ccccc2)sc(C(=O)NC)c1C	-	-	-	-	-	-
CC(C)Oc1ccc(F)cc1-c1cc(C(=O)NCc2ccc(F)cc2)[nH]n1	.	-	.	-	-	-
c1cnc2ncc3sccc3c2c1	-	-	-	-	-	-
O=C(CCl)N=c1sccn1Cc1ccc(Cl)cc1Cl	-	-	-	-	59	-
O=C(CCN1C(=O)C2CC=CCC2C1=O)NC1CCCCC1 (stereo not drawn)	-	-	-	-	-	-
CCCCNC(=O)C1(C)CCN1C(=O)c1cc(-c2ccccc2)cs1 (stereo not drawn)	.	-	.	-	-	-
C[C@H]1CN([C@@H](C)CO)S(=O)(=O)c2ccc(Br)cc2O[C@@H]1CN(C)S(=O)(=O)c1ccccc1F	.	-	.	-	.	-
COc1ccc2c3c(n(C(=O)OC(C)(C)C)c2c1)C1CC=C(COC(C)=O)CN1CC3 (stereo not drawn)	.	.	.	-	.	.
CCn1c(O)c(N=NC(=O)c2ccc(CSc3nncn3C)cc2)c2ccccc21	-	-	-	-	-	-
C=CCn1c(SCC(=O)N2CCC(C)CC2)nc2c([nH]c3ccccc32)c1=O	-	-	-	-	-	-
Cc1cccc(OCCn2c(NC(=O)c3ccco3)nc3ccccc32)c1	-	62	-	-	-	-
Cc1nc(SCC(=O)Nc2ccccc2Cl)c2c(C)c(C)sc2n1	-	-	-	-	-	-
Cc1ccnc(NC(=O)c2cccc(S(=O)(=O)N3CCCC3)c2)c1	-	-	73	-	-	-
O=C(N/N=C/c1cc(Br)ccc1O)c1ccccc1Cl	-	56.3	-	-	.	-
C=C(C)C(=O)Oc1ccc(N2C(=O)[C@@H]3C4C=CC(C4)[C@@H]3C2=O)cc1	-	-	61	-	.	-
O=c1c2ccccc2c2ccccc2c(=O)n1Nc1ccccc1	-	-	-	-	-	-
Cc1ccc(-c2n[nH]c(=O)c3ccccc23)cc1S(=O)(=O)NCCN1CCOCC1	-	49	-	-	-	-
COc1cc(/C=C2/C(=O)ON=C2c2ccccc2)ccc1O	-	-	56	-	.	-
COc1ccc(/C=C2\CCC(C3CCCC3)C2=O)cc1 (stereo not drawn)	-	-	-	-	.	-
Cc1cc(C)c(C)c(S(=O)(=O)NCCCn2ccnc2)c1C	-	-	-	-	.	-
COc1ccc(/C=C2\CCC(C3CCCC3)C2=O)cc1OC (stereo not drawn)	-	-	53	-	.	-
CC(C)(C)NC(=O)c1cccc(NC(=O)c2ccc(NC(=O)c3ccco3)cc2)c1	-	74	-	-	.	-
COc1ccc(OCC(O)CNC(C)c2ccccc2)cc1 (stereo not drawn)	-	-	-	-	.	-
COc1ccc(CNC(=O)c2cccc3c(-c4cccc(C(N)=O)c4)coc23)cc1OC	.	-	.	-	-	-
Cn1nc(C(C)(C)C)cc1C(=O)N1CCCCC1c1cc(C(=O)NCc2cccnc2)no1 (stereo not drawn)	.	-	.	-	-	-
CCOC(=O)c1c(-c2ccccc2)oc2ccc(OC(C)C(=O)O)cc12 (stereo not drawn)	-	-	52	-	-	-
CSc1ncc(Cl)c(C(=O)Nc2cccc(Cl)c2)n1	-	-	-	-	.	-
COc1cccc(NC(=O)N2CCCC2C(=O)Nc2cc(C)ccc2OC)c1 (stereo not drawn)	-	-	-	-	.	-
O=C(COC(=O)CCc1ccc(S(=O)(=O)N2CCOCC2)cc1)Nc1ncc(C(F)(F)F)cc1Cl	-	-	-	-	.	-
